Screen size: about 2,100 compounds; about 760 (36%) were called active.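 The calls were made as follows: active = thallium-flux fluorescence traces judged by eye to show enhanced or reduced glutamate response, manual score 1 or -1, so both directions (some results past the limit were not filed as active); inactive = the rest, including fluorescent or raised-baseline compounds.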 These entries were drawn from the full list.

A short description of the test: thallium influx changes without GIRK channels – cell-based, HEK-293 rmGlu8, no GIRK, thallium flux, counter-screen for GIRK activator project, confirmation (AID 623868).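 Also: extra codes mark interference with 3 for fluorescent and 4 for baseline rise.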 As to conditions: thallium flux fluorescence, at 10 µM, actives lie on both sides.
With `Cc1ccccc1C1=NCC(=S)Nc2ccc(Cl)cc21`, the manual score was 1 (active). For `O=c1cc(C(F)(F)F)c2cc3c4c(c2o1)CCCN4CCC3`, the manual score is 3 (inactive). In the case of `CC(C)Oc1cc(-n2c(=S)[nH]c3ccccc3c2=O)c(Cl)cc1Cl`, the manual score was 1 (active). On to `N=c1sc2c(n1Cc1ccccc1)CCCC2`, for which the manual score was 0 (inactive). Take `Cn1cccc1CNCCc1ccccc1`: the manual score was 0 (inactive). Turning to `Fc1ccc(NC2=NCCS2)cc1Cl`, the manual score was 0 (inactive). `O=C(Cc1ccccc1)N1CCN(C/C=C/c2ccccc2)CC1`: the manual score is 0 (inactive).

Turning to `O=C(Nc1ccc(Cl)cc1)Nc1nccs1`, the manual score is 0 (inactive).

On to `O=C(c1ccccc1)c1cn(CC(=O)N2CCOCC2)c2ccccc12`, for which the manual score is -0.5 (inactive). In the case of `C=CCOC(=O)COc1cc(C)cc2oc(=O)c3c(c12)CCC3`, the manual score is -0.5 (inactive). In the case of `S=C1CN=C(c2ccccc2Cl)c2cc(Cl)ccc2N1`, the manual score is 1 (active).

On to `C/C(=N\Nc1ccccc1)c1c(O)n(C)c(=O)n(C)c1=O`, for which the manual score is 0 (inactive). In the case of `Cc1ccc(OCC(=O)NCCN2CCN(C(=O)COc3ccc(C)cc3)CC2)cc1`, the manual score was 0 (inactive). The figure for `CCN(c1ccc(C(O)(C(=O)OC)C(F)(F)F)cc1)S(=O)(=O)c1ccc(C)cc1` (stereo not given) is 0 (inactive); for `Cc1nn(C)cc1/C=C1/CC2C3CC=C4CC(O)CCC4(C)C3CCC2(C)C1=O` (stereo not given) it is 0 (inactive). `Nc1c(C(=O)OC2CCCCC2)c2nc3ccccc3nc2n1CC1CCCO1` (stereo not given): the manual score was -0.5 (inactive).

For `CCCCn1c(C)c(C(=O)OCC)c2c(CN3CCOCC3)c(O)ccc21`, the manual score is 0 (inactive). With `CNC(=O)OCCc1nccn1C`, the manual score was 0.5 (inactive).

`CC(C)CCn1c(=O)c(C(=O)Nc2ccccc2S(N)(=O)=O)c(O)c2ccccc21`: the manual score was 0 (inactive).

Take `CCN(CC)CCNCC(=O)Nc1ccc(Cl)cc1C(=O)c1ccccc1`: the manual score was 0 (inactive). The figure for `c1ccc2c(CNC3CCCCC3)c[nH]c2c1` is 0 (inactive); for `COc1cc(-n2c(=S)[nH]c3ccccc3c2=O)c(Cl)cc1Cl` it is 1 (active); for `S=C1CN=C(c2ccccc2)c2cc(Cl)ccc2N1` it is 1 (active). On to `CCOC(=O)C(O)(c1ccc(N(CC)S(=O)(=O)c2ccc(C)cc2)cc1)C(F)(F)F` (stereo not given), for which the manual score was 0 (inactive). `Cc1ccc2nc(N3CCC(C(=O)N4CCC5(CC4)OCCO5)CC3)sc2c1`: the manual score was 0 (inactive).

(Values after PubChem BioAssay AID623868 (Vanderbilt High Throughput Screening Facility, 2012).)
